According to PubChem BioAssay (NCATS):
Records with an inconclusive call do not appear. Activity calls are given as the source filed them. Unless noted, calls come from the whole dose curve; as a rule, active = well fitted curve in the direction sought with a large enough effect; inconclusive = small, poorly fitted or top-dose-only effect, or another doubt; inactive = no such curve, though single readings can be large; an effect the other way counts as inactive or inconclusive.

Key:
[1] = target: Calcium and integrin-binding protein 1 (Homo sapiens) (UniProt Q99828); test: Primary qHTS for Identification of Calcium Integrin Binding Protein 1 (CIB1) Competitor (AID 1508620);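 note: GST tagged CIB1 binding a fluorescein labelled alphaIIb integrin peptide tracer; top concentration of the series differs between compounds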
Sequence of Calcium and integrin-binding protein 1 (Homo sapiens) (Q99828 whole entry, looked up): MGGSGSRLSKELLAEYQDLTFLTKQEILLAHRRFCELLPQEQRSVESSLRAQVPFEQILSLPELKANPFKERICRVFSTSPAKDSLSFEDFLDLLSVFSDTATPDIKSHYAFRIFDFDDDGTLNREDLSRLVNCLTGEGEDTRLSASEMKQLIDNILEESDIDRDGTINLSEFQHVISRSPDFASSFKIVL
In short: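 CIB1-GST (1 uM final) and compound incubated 15 min at room temperature before adding FITC-alphaIIb peptide tracer (100 nM final). Competition for binding read by fluorescence polarization (ex 480, em 540) after another 15 min at room temperature.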

[2] = A High-Content qHTS Against Drug Library for the Identification of Small Molecules that Inhibit DYT1 Early Onset Primary Dystonia-Associated Cell Pathology (AID 1645839; calls by dose curve)
In short: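 High-content imaging quantified EGFP-TorsinA mislocalization in HEK293-derived cells inducibly expressing DYT1 mutant torsinA, after 48 h exposure to compound given together with tetracycline induction. Cell count served as a toxicity channel alongside %pathology.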

[3] = target: Cytochrome P450 2D6 (Homo sapiens) (UniProt P10635); test: Cytochrome P450 family 2 subfamily D member 6 (CYP2D6) small molecule antagonists: luciferase biochemical (cell-free) qHTS assay (AID 1645840; active = well fitted curve in the direction sought with a large enough effect in the repeat runs; an effect the other way counts as inactive or inconclusive; note: nearly all actives have a fitted effect of over 55% in size; note: potency is the fitted concentration of half-maximal effect)
Sequence of Cytochrome P450 2D6 (Homo sapiens) (P10635 whole entry, looked up): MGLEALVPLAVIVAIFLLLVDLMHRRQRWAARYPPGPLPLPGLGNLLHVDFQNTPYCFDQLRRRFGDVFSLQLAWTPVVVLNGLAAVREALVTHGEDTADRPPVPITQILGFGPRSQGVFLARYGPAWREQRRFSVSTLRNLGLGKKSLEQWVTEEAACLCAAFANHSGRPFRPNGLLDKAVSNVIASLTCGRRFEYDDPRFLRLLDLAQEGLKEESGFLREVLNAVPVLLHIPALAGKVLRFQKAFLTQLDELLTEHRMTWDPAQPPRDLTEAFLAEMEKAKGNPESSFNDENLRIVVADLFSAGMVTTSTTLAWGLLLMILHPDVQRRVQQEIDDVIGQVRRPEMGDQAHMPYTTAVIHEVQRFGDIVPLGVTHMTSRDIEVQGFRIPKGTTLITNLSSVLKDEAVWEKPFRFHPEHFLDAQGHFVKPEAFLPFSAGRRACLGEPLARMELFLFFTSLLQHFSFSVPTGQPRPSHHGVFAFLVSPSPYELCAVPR
In short: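 P450-Glo CYP2D6 system: proluciferin substrate converted by enzyme to luciferin, read by luminescence proportional to activity. Enzyme-substrate mix with compound 10 min at room temperature, then NADPH regeneration 1 h before detection reagent.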

[4] = target: Cytochrome P450 2C9 (Homo sapiens) (UniProt P11712); test: Cytochrome P450 family 2 subfamily C member 9 (CYP2C9) small molecule antagonists: luciferase biochemical (cell-free) qHTS assay (AID 1645842; active = well fitted curve in the direction sought with a large enough effect in the repeat runs; an effect the other way counts as inactive or inconclusive; note: nearly all actives have a fitted effect of over 55% in size; note: potency is the fitted concentration of half-maximal effect)
Sequence of Cytochrome P450 2C9 (Homo sapiens) (P11712 whole entry, looked up): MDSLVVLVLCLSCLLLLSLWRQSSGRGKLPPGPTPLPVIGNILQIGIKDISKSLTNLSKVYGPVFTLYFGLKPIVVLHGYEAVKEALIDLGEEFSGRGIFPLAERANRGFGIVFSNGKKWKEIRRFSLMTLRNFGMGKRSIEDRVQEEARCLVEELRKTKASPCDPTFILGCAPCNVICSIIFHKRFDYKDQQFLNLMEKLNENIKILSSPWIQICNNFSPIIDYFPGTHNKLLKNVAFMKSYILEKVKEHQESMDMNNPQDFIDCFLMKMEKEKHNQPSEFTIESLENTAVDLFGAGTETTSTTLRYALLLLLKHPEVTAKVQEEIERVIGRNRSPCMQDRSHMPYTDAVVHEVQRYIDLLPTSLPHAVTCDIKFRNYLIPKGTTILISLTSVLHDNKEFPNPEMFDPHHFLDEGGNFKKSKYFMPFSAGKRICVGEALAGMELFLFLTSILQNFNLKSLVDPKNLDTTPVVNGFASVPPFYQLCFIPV
In short: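 P450-Glo CYP2C9 system: proluciferin substrate with enzyme in mix containing 0.4% BSA, 10 min at room temperature, then NADPH regeneration solution added and incubated 1 h at 37C. Detection reagent stopped reaction; luminescence read after 20 min as RLU.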

[5] = Primary qHTS for inhibitors of nuclear receptor binding SET domain protein 2 (NSD2) in an isogenic RCH-ACV NSD2 p.E1099K mutant (9B) (AID 1645876); note: nearly all actives have a fitted effect of over 70% in size; note: potency is the fitted concentration of half-maximal effect
[6] = Primary qHTS for inhibitors of nuclear receptor binding SET domain protein 2 (NSD2) in an RCH-ACV wild type WT cells (2C) (AID 1645877); note: nearly all actives have a fitted effect of over 70% in size
[7] = target: Cytochrome P450 3A4 (Homo sapiens) (UniProt P08684); test: Cytochrome P450 family 3 subfamily A member 4 (CYP3A4) small molecule antagonists: luciferase qHTS assay (AID 1645841; active = well fitted curve in the direction sought with a large enough effect in the repeat runs; an effect the other way counts as inactive or inconclusive; note: nearly all actives have a fitted effect of over 45% in size)
Sequence of Cytochrome P450 3A4 (Homo sapiens) (P08684 whole entry, looked up): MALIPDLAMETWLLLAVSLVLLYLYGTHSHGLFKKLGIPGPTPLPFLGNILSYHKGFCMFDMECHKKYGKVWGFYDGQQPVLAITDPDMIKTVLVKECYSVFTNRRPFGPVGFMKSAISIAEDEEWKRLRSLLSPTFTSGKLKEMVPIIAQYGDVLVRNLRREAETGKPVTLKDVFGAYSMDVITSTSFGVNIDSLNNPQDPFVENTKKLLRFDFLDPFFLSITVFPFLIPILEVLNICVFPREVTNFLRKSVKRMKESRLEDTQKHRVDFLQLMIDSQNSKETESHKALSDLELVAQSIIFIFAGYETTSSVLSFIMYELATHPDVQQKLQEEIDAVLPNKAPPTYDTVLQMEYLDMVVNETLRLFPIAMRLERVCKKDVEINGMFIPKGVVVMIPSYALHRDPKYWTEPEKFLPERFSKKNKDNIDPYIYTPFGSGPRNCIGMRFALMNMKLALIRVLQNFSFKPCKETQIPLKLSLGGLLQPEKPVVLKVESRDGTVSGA
In short: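 Luminescent CYP3A4 activity readout: compounds plus enzyme-substrate mix 10 min at room temperature, reaction started with NADPH regenerating system for 1 h, stopped with detection reagent, read after 20 min. Ketoconazole served as control.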

[8] = Primary qHTS for small molecule stabilizers of the endoplasmic reticulum resident proteome: Secreted ER Calcium Modulated Protein (SERCaMP) assay (AID 1508630)
In short: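 The SH-SY5Y reporter protocol was run at 3 concentrations up to 38.3 uM (primary) or 11 concentrations (follow-up): 16 h compound, 100 nM thapsigargin for 4 h, then extracellular luciferase luminescence.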

[9] = Cytotoxicity counterscreen for inhibitors of SARS-CoV-2 cell entry (AID 1645845; calls by dose curve; note: nearly all actives have a fitted effect of over 50% in size)
In short: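 ATP-content luminescence (ATPLite 1step, 15 min RT) read after 48 h compound exposure of Expi293F cells stably expressing human ACE2; normalized to cells-only wells and media-only wells.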

[10] = Primary qHTS to identify inhibitors of SARS-CoV-2 cell entry (AID 1645846; calls by dose curve; note: nearly all actives have a fitted effect of over 45% in size; note: potency is the fitted concentration of half-maximal effect); details: activity change, negative = inhibition: at 57.1 µM (top of the series) unless noted
In short: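 HEK293 cells stably expressing human ACE2, pre-treated 1 h with compound, then infected with MLV particles pseudotyped with Wuhan-Hu-1 spike (C-terminal 19-aa truncation). Luciferase luminescence after 48 h at 37 °C, normalised to spike PP and bald PP.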

Papain (Carica papaya) = Papain (Carica papaya) (UniProt P00784); test: Primary qHTS assay for inhibitors of the protease papain (AID 1645873);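 note: papain turnover of Z-FR-AMC read as the AMC fluorescence gain over 10 min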
Sequence of Papain (Carica papaya) (P00784 whole entry, looked up): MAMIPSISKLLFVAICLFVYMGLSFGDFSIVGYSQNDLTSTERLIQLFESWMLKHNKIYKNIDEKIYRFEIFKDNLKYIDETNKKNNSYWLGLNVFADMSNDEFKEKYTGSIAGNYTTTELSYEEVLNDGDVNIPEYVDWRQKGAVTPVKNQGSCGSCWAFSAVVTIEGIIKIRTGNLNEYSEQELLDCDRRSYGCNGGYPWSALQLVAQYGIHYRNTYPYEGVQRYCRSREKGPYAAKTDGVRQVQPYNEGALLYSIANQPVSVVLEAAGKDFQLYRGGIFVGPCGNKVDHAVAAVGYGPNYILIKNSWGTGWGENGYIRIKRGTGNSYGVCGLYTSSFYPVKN

[11] = target: Rap guanine nucleotide exchange factor 3 (Homo sapiens) (UniProt O95398); test: Confirmatory qHTS for agonist of cAMP-regulated guanine nucleotide exchange factor 3 (EPAC1) (AID 1645881);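 note: EPAC1 catalysed release of BODIPY-GDP from Rap1B seen as fluorescence loss; nearly all actives have a fitted effect of over 75% in size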
Sequence of Rap guanine nucleotide exchange factor 3 (Homo sapiens) (O95398 whole entry, looked up): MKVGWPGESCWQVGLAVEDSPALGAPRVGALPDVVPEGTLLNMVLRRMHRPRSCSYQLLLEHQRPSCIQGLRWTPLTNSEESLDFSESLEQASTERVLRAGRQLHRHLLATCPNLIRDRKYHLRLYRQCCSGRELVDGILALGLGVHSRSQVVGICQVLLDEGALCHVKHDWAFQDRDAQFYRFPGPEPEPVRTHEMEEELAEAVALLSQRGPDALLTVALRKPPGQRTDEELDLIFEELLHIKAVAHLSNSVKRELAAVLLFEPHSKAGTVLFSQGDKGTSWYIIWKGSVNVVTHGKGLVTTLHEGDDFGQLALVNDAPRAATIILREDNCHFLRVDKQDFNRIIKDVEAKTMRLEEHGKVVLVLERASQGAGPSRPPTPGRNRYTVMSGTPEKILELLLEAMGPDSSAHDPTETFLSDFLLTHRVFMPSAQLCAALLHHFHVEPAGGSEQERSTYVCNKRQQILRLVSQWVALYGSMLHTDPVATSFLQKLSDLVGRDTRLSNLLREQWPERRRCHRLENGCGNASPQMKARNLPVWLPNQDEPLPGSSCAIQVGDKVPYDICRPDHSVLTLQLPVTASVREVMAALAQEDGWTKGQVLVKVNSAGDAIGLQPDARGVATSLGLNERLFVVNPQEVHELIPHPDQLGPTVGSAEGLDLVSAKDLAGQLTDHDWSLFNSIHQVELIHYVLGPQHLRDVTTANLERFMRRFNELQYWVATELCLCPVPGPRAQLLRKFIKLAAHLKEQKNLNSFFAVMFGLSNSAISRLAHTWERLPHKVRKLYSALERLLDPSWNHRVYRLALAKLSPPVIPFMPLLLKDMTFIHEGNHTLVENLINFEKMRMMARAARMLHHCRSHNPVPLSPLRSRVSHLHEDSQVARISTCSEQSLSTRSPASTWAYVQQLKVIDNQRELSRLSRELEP

[12] = target: Rap guanine nucleotide exchange factor 4 (Homo sapiens) (UniProt Q8WZA2); test: Confirmatory qHTS for agonist of cAMP-regulated guanine nucleotide exchange factor 4 (EPAC2) (AID 1645884);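 note: nucleotide exchange releases bodipy-GDP from Rap1 and this lowers its fluorescence; nearly all actives have a fitted effect of over 65% in size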
Sequence of Rap guanine nucleotide exchange factor 4 (Homo sapiens) (Q8WZA2 whole entry, looked up): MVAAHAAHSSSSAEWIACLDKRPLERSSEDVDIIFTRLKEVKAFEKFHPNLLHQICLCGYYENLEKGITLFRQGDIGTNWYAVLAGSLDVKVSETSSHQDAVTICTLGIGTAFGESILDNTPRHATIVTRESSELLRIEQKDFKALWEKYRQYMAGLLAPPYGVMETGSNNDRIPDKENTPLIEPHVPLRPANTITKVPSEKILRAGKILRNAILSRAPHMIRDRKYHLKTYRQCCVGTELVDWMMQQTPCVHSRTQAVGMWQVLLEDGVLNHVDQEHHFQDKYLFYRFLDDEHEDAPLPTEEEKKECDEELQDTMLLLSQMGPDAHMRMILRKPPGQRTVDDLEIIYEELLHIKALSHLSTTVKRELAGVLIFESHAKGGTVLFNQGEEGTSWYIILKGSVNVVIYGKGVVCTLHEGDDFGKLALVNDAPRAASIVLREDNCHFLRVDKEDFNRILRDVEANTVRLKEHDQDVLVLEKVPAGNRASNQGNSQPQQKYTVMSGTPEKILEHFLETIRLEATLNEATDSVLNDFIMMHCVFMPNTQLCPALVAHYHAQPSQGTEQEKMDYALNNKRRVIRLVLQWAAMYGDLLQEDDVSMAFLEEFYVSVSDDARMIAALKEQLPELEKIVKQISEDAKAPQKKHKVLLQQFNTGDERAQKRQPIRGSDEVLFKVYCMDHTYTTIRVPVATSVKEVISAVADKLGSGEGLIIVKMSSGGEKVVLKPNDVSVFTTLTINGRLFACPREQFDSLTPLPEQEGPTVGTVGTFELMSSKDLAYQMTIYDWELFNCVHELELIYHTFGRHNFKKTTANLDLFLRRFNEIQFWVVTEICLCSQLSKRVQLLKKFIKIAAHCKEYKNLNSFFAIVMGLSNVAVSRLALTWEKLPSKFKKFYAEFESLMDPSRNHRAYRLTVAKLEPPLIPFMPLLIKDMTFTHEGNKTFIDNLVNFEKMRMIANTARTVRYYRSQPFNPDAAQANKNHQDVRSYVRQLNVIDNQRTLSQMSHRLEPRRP

CC(Cc1ccccc1)NCCn1cnc2c1c(=O)n(C)c(=O)n2C (stereo not drawn)
inactive: Potency [1] | outcome [2] | Potency [4] | Potency [5] | Potency [6]
active: Potency [3] 7.01 µM

Clc1ccccc1N1CCNCC1
active: Potency [3] 13.8 µM
inactive: Potency [1] | outcome [2] | Potency [7] | Potency [5] | Potency [6]

O=C(Nc1ccc(Br)cc1)c1cc(Br)cc(Br)c1O
inactive: Potency [1] | Potency [8] | Potency [9] | Potency [10] | Potency [5] | Potency [6]

CNC(C)(C)Cc1ccccc1
inactive: Potency [1] | Potency [8] | Potency [9] | Potency [10] | Potency [5] | Potency [6]

CCC1(c2ccccc2)C(=O)N(COC)C(=O)N(COC)C1=O
inactive: Potency [1] | Potency [8] | Potency [5] | Potency [6]

NCCc1ccc(O)cc1
active: Potency [3] 13.8 µM
inactive: Potency [8] | outcome [2] | Potency [4] | outcome (Papain (Carica papaya)) | Potency [5]

C[C@]12CC[C@@H]3c4ccc(OC(=O)N(CCCl)CCCl)cc4CC[C@H]3[C@@H]1CC[C@@H]2O
inactive: Potency [8] | Potency [3] | Potency [7] | Potency [9] | Potency [10] | outcome [11] | outcome [12]

CCN(CC)CCc1c[nH]c2ccccc12
inactive: Potency [8] | Potency [7]

C[C@]12CC[C@H]3[C@@H](CCC4=CC(=O)CC[C@@H]43)[C@@H]1CC[C@@H]2OC(=O)CCc1ccco1
inactive: Potency [8] | outcome [2] | Potency [9] | Potency [10]
active: Potency [4] 15.5 µM | Potency [5] 23.7 µM

COc1ccc2c(c1OC)C(=O)O[C@H]2[C@@H]1c2cc3c(cc2CCN1C)OCO3
active: Potency [4] 4.9 µM
inactive: Potency [8] | Potency [9] | Potency [10] | outcome (Papain (Carica papaya)) | Potency [5] | Potency [6]

C[C@]12Cc3cn[nH]c3C[C@@H]1CC[C@@H]1[C@@H]2CC[C@@]2(C)[C@H]1CC[C@]2(C)O
active: Potency [3] 1.95 µM | Potency [4] 0.692 µM
-13.6%: activity change, negative = inhibition [10]
inactive: Potency [8] | outcome [2] | Potency [9] | Potency [6]

Nc1nc(N)nc(NC2CC2)n1
inactive: Potency [8] | outcome [2] | Potency [7] | Potency [4] | Potency [5] | Potency [6]

CCCOC(=O)c1cncn1C(C)c1ccccc1 (stereo not drawn)
inactive: Potency [8] | Potency [3] | Potency [5] | Potency [6]

c1ccc(N2CCNCC2)cc1
inactive: outcome [2] | Potency [3] | Potency [4] | Potency [5] | Potency [6]

CN1C(=O)NC(=O)C(C)(C2=CCCCC2)C1=O (stereo not drawn)
3.11%: activity change, negative = inhibition [10]
inactive: Potency [8] | Potency [3] | Potency [9] | Potency [5] | Potency [6]

COP(=S)(OC)SCN1C(=O)c2ccccc2C1=O
inactive: Potency [8] | Potency [9] | Potency [10]
active: Potency [3] 15.5 µM | Potency [4] 0.776 µM

C[C@](O)(CS(=O)(=O)c1ccc(F)cc1)C(=O)Nc1ccc(C#N)c(C(F)(F)F)c1
-4.4%: activity change, negative = inhibition [10]
inactive: Potency [8] | Potency [9]

CN1CCC(O)(c2ccc(F)cc2)C(C(=O)c2ccc(F)cc2)C1 (stereo not drawn)
inactive: Potency [8] | outcome [2] | Potency [4] | Potency [5] | Potency [6]

NC(=O)CS(=O)C(c1ccccc1)c1ccccc1 (stereo not drawn)
inactive: outcome [2] | Potency [4] | Potency [5] | Potency [6]

O=C(O)c1ccc(=O)[nH]c1
inactive: outcome [2] | Potency [4] | Potency [5] | Potency [6]

CCC(CC)(CNC(=O)CCCO)c1cccc(OC)c1
-32.3%: activity change, negative = inhibition [10]
inactive: Potency [8] | outcome [2] | Potency [4] | Potency [9] | Potency [5] | Potency [6]

O=c1c(C2CC(c3ccc(-c4ccc(Br)cc4)cc3)Cc3ccccc32)c(O)sc2ccccc12 (stereo not drawn)
inactive: Potency [8] | Potency [3]
active: Potency [10] 14.1 µM

NC1=NC(=O)C(c2ccccc2)O1 (stereo not drawn)
inactive: Potency [8] | Potency [3] | Potency [5] | Potency [6]

[N-]=[N+]=CC(=O)OC[C@H](N)C(=O)O
inactive: Potency [8] | outcome [2] | Potency [5] | Potency [6]
